Among all 340,000 compounds or so, about 8,500 (2.5%) were called active. The sample as a whole holds a higher share of actives than the screen did. A number with no mark means an inactive call.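 How the source made its calls: active means melting temperature shift of at least 10% of the positive control shift, at one fixed dose; inactive means the rest.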
The molecules below were run on Glutamate receptor ionotropic, NMDA 3A (GRIN3A) ligand-binding domain (assay: binders of NR3A ligand-binding domain, primary screen, biophysical, differential scanning fluorimetry, uHTS (AID 1259313)). Conditions: NR3A LBD differential scanning fluorimetry, at 25 µM, stronger effect = higher value, 0% = protein alone, 100% = glycine-bound protein.
`Cc1c(S(=O)(=O)N2CC(C)CC(C)C2)c(=O)n(C)c(=O)n1C` (configuration not stated) was tested, and the Tm shift relative to glycine control was 11.1% (active).
Work on `COc1cc(/C=N/O)cc(Br)c1OS(=O)(=O)c1ccc(C)cc1` yielded a Tm shift relative to glycine control of -0.94%.
`CCOC(=O)C1=C(C)c2ccccc2OC1C(=O)OCC` (configuration not stated) showed a Tm shift relative to glycine control of 0.67%.
For `COc1ccc(C(=O)Nc2cc(C)ccc2NC(=O)COc2ccccc2)cc1`, the Tm shift relative to glycine control was -0.91%.
Work on `Cc1ccc(C)c(S(=O)(=O)N2CCN(CC(=O)Nc3ccc([N+](=O)[O-])cc3)CC2)c1` yielded a Tm shift relative to glycine control of -7.08%.
In the case of `O=C(COC(=O)C1CCN(S(=O)(=O)c2ccc3c(c2)OCCO3)CC1)Nc1ccccc1OC(F)F`, the Tm shift relative to glycine control is reported as 10.1% (active).
`Cc1cc(C(=O)COc2ccc(Br)cc2F)c(C)n1C1CC1` showed a Tm shift relative to glycine control of 1.06%.
Molecule `COc1ccccc1CNC(=O)C1CCN(S(=O)(=O)c2ccc3c(c2)OCCO3)CC1` has a Tm shift relative to glycine control of 6.45%.
Molecule `Cc1cc(=O)oc2c1ccc1ccccc12` has a Tm shift relative to glycine control of 0.49%.
Molecule `O=C(Nc1ccccc1C(=O)N1CCOCC1)C1CCC(=O)N1C1CCCC1` (configuration not stated) has a Tm shift relative to glycine control of -0.29%.
`O=C(O)c1ccccc1/C=N/Nc1ccc(S(=O)(=O)Nc2ccc(Cl)cc2)cc1[N+](=O)[O-]` showed a Tm shift relative to glycine control of 9.21%.
`O=C(Nc1ccc(Cl)cc1)C1c2cccc[n+]2CC(=O)N1Cc1ccc2c(c1)OCO2` (configuration not stated) showed a Tm shift relative to glycine control of 0.68%.
`CCCn1c(C)cc(-c2csc(NC(=O)CCc3nc4ccccc4c(=O)[nH]3)n2)c1C` gave a Tm shift relative to glycine control of -0.45%.
In the case of `CCCC1=Nc2cc(C(=O)NCc3ccco3)ccc2Sc2ccccc21`, the Tm shift relative to glycine control is reported as -20.6%.
With `COc1ccc(CN2CN(C(C)C)CSC2=S)cc1` the Tm shift relative to glycine control was 1.51%.
Work on `O=C1NN(c2ccccc2)C(=O)/C1=C/c1ccc(-c2cccc(C(=O)O)c2)o1` yielded a Tm shift relative to glycine control of -14.4%.
For `CC(C)CN(Cc1c(O)ccc2c(=O)c(-c3ccccc3)coc12)CC(C)C`, the Tm shift relative to glycine control was -7.19%.
Work on `O=S(=O)(c1ccc(Cl)cc1)N1CCCN(c2ccc(C(F)(F)F)cn2)CC1` yielded a Tm shift relative to glycine control of -4.38%.
In the case of `Cc1ccc(C)c(N2CCN(C(=O)CCCCCn3c(=S)[nH]c4ccc(N5CCOCC5)cc4c3=O)CC2)c1`, the Tm shift relative to glycine control is reported as -2.75%.
Work on `O=C(/C=C/c1ccccc1Cl)Nc1ccc(S(=O)(=O)Nc2ncccn2)cc1` yielded a Tm shift relative to glycine control of 3.4%.
Work on `CCC1(C(=O)c2ccccc2)C(c2cccc([N+](=O)[O-])c2)C1(C(=O)OC)C(=O)OC` (configuration not stated) yielded a Tm shift relative to glycine control of -4.39%.
For `CC(=O)Nc1ccc(C(=O)NNC(=O)CCCCC(=O)NNC(=O)c2ccc(NC(C)=O)cc2)cc1`, the Tm shift relative to glycine control was -2.46%.
Work on `Cc1ccc(N2C(=O)CN=C2Nc2nc(C)cc(C)n2)cc1` yielded a Tm shift relative to glycine control of -1.23%.
In the case of `CCc1cc(-c2nnc(SCC(=O)NC3CC3)n2C)cs1`, the Tm shift relative to glycine control is reported as -0.41%.
Work on `CC(C)C(=O)NCc1cc(-c2ccc(Cl)cc2)no1` yielded a Tm shift relative to glycine control of 0.32%.
In the case of `CCCCCCC(O)(CCN1CCCCC1)c1ccccc1` (configuration not stated), the Tm shift relative to glycine control is reported as -3.65%.
`Cc1cc(NC(=O)c2ccc(F)cc2)ccc1NC(=O)c1ccco1` gave a Tm shift relative to glycine control of -2.39%.
`Nc1cc(N)nc(SCC(=O)Nc2cccc(S(=O)(=O)N3CCCCC3)c2)n1` gave a Tm shift relative to glycine control of -2.96%.
Molecule `C=CCN1C(=O)C(O)(CC(=O)c2ccccn2)c2ccccc21` (configuration not stated) has a Tm shift relative to glycine control of -0.48%.
`Cc1cc(C(=O)NNC(=S)NC(C)c2ccccc2)cs1` (configuration not stated) showed a Tm shift relative to glycine control of -0.62%.
`COc1ccc(CNC(=O)C2CCN(S(=O)(=O)c3ccc(SC)cc3)CC2)cc1` showed a Tm shift relative to glycine control of 1%.
For `O=S(=O)(Nc1ncnc2sccc12)c1cccc(F)c1`, the Tm shift relative to glycine control was -0.96%.
For `COc1cccc(/C=C/C(=O)Nc2ccc3c(c2)OCCO3)c1`, the Tm shift relative to glycine control was 2.64%.
`Cc1ccc(CC2CC(=O)N(c3cc(C)ccc3C)C2=O)cc1` (configuration not stated) was tested, and the Tm shift relative to glycine control was -1.45%.
`CCNC(=S)Nc1ccc(OC(F)(F)F)cc1` was tested, and the Tm shift relative to glycine control was -1.13%.
Molecule `CCOc1cccc2cc(C(=O)OCC(=O)Nc3c(C)cccc3CC)c(=O)oc12` has a Tm shift relative to glycine control of -0.27%.
For `CCn1c(SC)nc(O)c(C(c2ccc(OC)c(O)c2)c2c(O)nc(SC)n(CC)c2=O)c1=O`, the Tm shift relative to glycine control was -1.71%.
`CCCn1c(N)c(N(CCOC)C(=O)C2CCCC2)c(=O)[nH]c1=O` was tested, and the Tm shift relative to glycine control was 0.34%.
In the case of `Cc1ccc(C(=O)Nc2nc3ccc(Cl)cc3s2)o1`, the Tm shift relative to glycine control is reported as 11.1% (active).
`CC(C)(C)C(=O)Nc1ccc(C(=O)N/N=C/c2ccccc2OC(=O)c2ccc(Cl)cc2Cl)cc1` gave a Tm shift relative to glycine control of 2.16%.
`O=C(O)c1cc(S(=O)(=O)N2CCCCCC2)c(Cl)cc1Cl` was tested, and the Tm shift relative to glycine control was 0.9%.
With `Cc1ccc(-n2ncc3c(=O)[nH]cnc32)c(C)c1` the Tm shift relative to glycine control was -2.15%.
With `CCOc1ccccc1NC(=S)C(=C([O-])c1ccc2c(c1)OCCO2)[n+]1ccc(CC)cc1` the Tm shift relative to glycine control was -1.27%.
In the case of `COc1cccc(CC2(CO)CCCN(Cc3nc(-c4cccs4)oc3C)C2)c1` (configuration not stated), the Tm shift relative to glycine control is reported as -1.72%.
Molecule `CCCN1Cc2cccc(C(=O)Nc3ccc(S(=O)(=O)N4CCCCCC4)cc3)c2C1=O` has a Tm shift relative to glycine control of -5.76%.
`C[C@H](OC(=O)n1ccnc1)[C@@H]1O[C@@]2(C)CCC[C@@H]1O2` was tested, and the Tm shift relative to glycine control was -0.49%.
With `COc1ccc(CCNC(=O)CSc2nnc3ccc(-c4ccncc4)nn23)cc1` the Tm shift relative to glycine control was -0.92%.
In the case of `O=c1c2ccccc2nc2n1C(CSc1ccc(F)cc1)CN2` (configuration not stated), the Tm shift relative to glycine control is reported as -3.8%.
Molecule `CCOCCCNC(=O)C(NC(=O)CNC(=O)c1ccccc1)c1ccc(C)cc1` (configuration not stated) has a Tm shift relative to glycine control of -0.17%.
Work on `Cc1c(/C=N\NC(=O)c2cc3ccccc3o2)c2ccccc2n1C` yielded a Tm shift relative to glycine control of 2.79%.
`COc1cccc(/C=N/Nc2cc(C)nc(-c3ccccc3O)n2)c1O` was tested, and the Tm shift relative to glycine control was 30.6% (active).
For `COc1cccc(CC2(CO)CCCN(Cc3ccc(OC(F)F)cc3)C2)c1` (configuration not stated), the Tm shift relative to glycine control was 25.6% (active).
For `CCOc1ccccc1N1CCN(C(=O)COc2ccc3c(C)cc(=O)oc3c2)CC1`, the Tm shift relative to glycine control was -4.48%.
`COC(C(=O)Nc1ccc(C(C)=O)cc1)c1ccccc1` (configuration not stated) showed a Tm shift relative to glycine control of -4.28%.
In the case of `CCCCn1c(N)c(N(CC(C)C)C(=O)CN(C)S(=O)(=O)c2ccc(F)cc2)c(=O)[nH]c1=O`, the Tm shift relative to glycine control is reported as -1.73%.
With `CC(NC(=O)c1ccccc1)C(=O)OCC(=O)Nc1cccc(S(=O)(=O)N2CCCC2)c1` (configuration not stated) the Tm shift relative to glycine control was -1.26%.
In the case of `CCOC(=O)C1CCN(Cc2nnc(-c3cccc(Br)c3)o2)CC1`, the Tm shift relative to glycine control is reported as 222% (active).
`O=C1NC(c2ccncc2)Nc2sc3c(c21)CCCC3` (configuration not stated) showed a Tm shift relative to glycine control of 0.51%.
Molecule `c1ccc(CCc2ccccn2)cc1` has a Tm shift relative to glycine control of 1.84%.
Molecule `O=C(NCC1COc2ccccc2O1)C1(c2ccccc2)CCCC1` (configuration not stated) has a Tm shift relative to glycine control of -1.37%.
With `COc1ccc2nc(Nc3nc4cc5c(cc4s3)OCCO5)sc2c1` the Tm shift relative to glycine control was 12.4% (active).
In the case of `CCCNC(=O)c1cnc(-c2ccccc2)nc1-c1ccccc1`, the Tm shift relative to glycine control is reported as -1.35%.
`FC(F)(F)Oc1ccc(NC(=S)NCc2ccccc2)cc1` gave a Tm shift relative to glycine control of 0.09%.
`COc1cc(CC(=O)NCc2cccs2)cc(OC)c1OC` was tested, and the Tm shift relative to glycine control was 2.82%.
For `COc1cccc(-n2cc3c(c2-c2ccccc2)c(=O)n(C)c(=O)n3C)c1`, the Tm shift relative to glycine control was -1.71%.
`S=C(NCc1ccc(Cl)cc1)NC12CC3CC(CC(C3)C1)C2` was tested, and the Tm shift relative to glycine control was 15.2% (active).
With `O=C(C1CC1)N1CCN=C1SCc1ccc(Cl)cc1` the Tm shift relative to glycine control was 11.7% (active).
`COC1=CC(=O)OC(c2ccc(OC)cc2)C1` (configuration not stated) showed a Tm shift relative to glycine control of 3.44%.
Molecule `CCOc1ccc(NC(=O)CN(C)C(=O)CSc2ccccc2)cc1OCC` has a Tm shift relative to glycine control of -0.35%.
In the case of `CCOc1ccc(N2C(=O)CC(N(CCc3ccc(OC)c(OC)c3)C(=S)Nc3ccccc3)C2=O)cc1` (configuration not stated), the Tm shift relative to glycine control is reported as 14.8% (active).
Work on `COc1ccc2c(C)cc3nnnn3c2c1` yielded a Tm shift relative to glycine control of 1.26%.
`O=C(Cc1ccccc1)Nc1cccc(C(=O)N/N=C/c2ccco2)c1` gave a Tm shift relative to glycine control of 1.04%.
With `COc1ccc(/C=N/N=C/c2c[nH]c(=O)c(C#N)c2Nc2ccccc2)cc1` the Tm shift relative to glycine control was 35.8% (active).
With `Cc1cc(=O)oc2cc(OCC(=O)Nc3nnc(C4CC4)s3)ccc12` the Tm shift relative to glycine control was -0.86%.
Work on `Cc1ccc(S(=O)(=O)N2[C@@H](c3ccc(Br)cc3)C(C(=O)O)=C[C@H]2CC2CCCC2)cc1` yielded a Tm shift relative to glycine control of -1.23%.
With `O=C(NCc1ccccn1)C1CCN(S(=O)(=O)c2ccc(Br)cc2)CC1` the Tm shift relative to glycine control was -1.11%.
In the case of `COc1ccc(CNC(=O)c2cc(=O)c3c(C)cc(C)cc3o2)cc1`, the Tm shift relative to glycine control is reported as -0.39%.
`CCCCOc1ccc(NC(=O)[C@@H]2CCCN2C(=O)C2CCN(S(=O)(=O)c3ccc(C)cc3)CC2)cc1` showed a Tm shift relative to glycine control of 0%.
With `CC1CC(C)CN(CC(=O)Nc2ccc(S(N)(=O)=O)cc2)C1` (configuration not stated) the Tm shift relative to glycine control was 10% (active).
With `Cc1cc(=O)oc2c(C)c(OCC(=O)NCCc3ccc(S(N)(=O)=O)cc3)ccc12` the Tm shift relative to glycine control was -1.05%.
In the case of `COc1cc(NC(=O)c2ccc3c(c2)OCO3)ccc1NC(=O)c1cccs1`, the Tm shift relative to glycine control is reported as 26.8% (active).
`O=C(/C=C/c1ccco1)Nc1ccc(Oc2ccccc2)cc1` showed a Tm shift relative to glycine control of 2.36%.
In the case of `CCOCCCNC(=O)Cc1cc(=O)[nH]c(=O)[nH]1`, the Tm shift relative to glycine control is reported as -1.66%.
Work on `N#Cc1c(N)sc2c1CCN(C(=O)OCc1ccccc1)C2` yielded a Tm shift relative to glycine control of -2.92%.
In the case of `Cc1ccccc1NCC(=O)N/N=C\c1ccc([N+](=O)[O-])s1`, the Tm shift relative to glycine control is reported as 11.5% (active).
For `CC(=O)N1CCN(C(=O)c2cc(-c3ccc(C)o3)nc3ccccc23)CC1`, the Tm shift relative to glycine control was 40% (active).
Work on `Cc1ccc(C)c(NC(=O)C2CCCN2C(=O)OC(C)(C)C)c1` (configuration not stated) yielded a Tm shift relative to glycine control of 4.23%.
For `Cc1c(NC(=O)c2cc(-c3ccc(Cl)s3)nc3ccccc23)c(=O)n(-c2ccccc2)n1C`, the Tm shift relative to glycine control was 1.05%.
For `O=C1OCCN1C(=O)[C@H]1[C@H](c2ccc(F)cc2)C(c2ccccc2)=NN1c1ccc(Br)cc1`, the Tm shift relative to glycine control was 16% (active).
Work on `COc1ccc(CN2CCN(Cc3cn(C)nc3-c3ccccc3)CC2CCO)c(C)c1C` (configuration not stated) yielded a Tm shift relative to glycine control of -3.71%.
In the case of `COc1ccc(CC(=O)Nc2c(C(N)=O)oc3ccccc23)cc1`, the Tm shift relative to glycine control is reported as 16.1% (active).
In the case of `CCOC(=O)c1nc(N)sc1C(=O)OCC`, the Tm shift relative to glycine control is reported as 17.7% (active).
